Inconclusive results are not listed. Where a call stands in place of a potency, no number is given. Active and inactive are the calls of the source. Calls follow the shape of the dose curve; as a rule, active = well fitted curve in the direction sought with a large enough effect; inconclusive = small, poorly fitted or top-dose-only effect, or another doubt; inactive = no such curve, though single readings can be large; an effect the other way counts as inactive or inconclusive.
Assay: P-glycoprotein substrates identified in KB-8-5-11 adenocarcinoma cell line, qHTS therapeutic library screen (AID 1346987); also: nearly all actives have a fitted effect of over 65% in size
Conditions: KB-8-5-11 (P-gp overexpressing) viability, CellTiter-Glo, 72 h; series mostly up to 44.5 µM
Method in brief: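 P-gp-mediated resistance screen: KB-8-5-11 cells treated 72 h with compounds in dose-response. CellTiter-Glo viability.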
Potency is read from the fitted curve at half-maximal effect.

**Q.** Which Potency does the source give for `COC[C@H](NC(=O)c1cnc(C)s1)C(=O)N[C@@H](COC)C(=O)N[C@@H](Cc1ccccc1)C(=O)[C@@]1(C)CO1` here?
**A.** 3.72 µM (active)

**Q.** Which Potency does the source give for `CN1C(C(=O)Nc2ccccn2)=C(O)c2sc(Cl)cc2S1(=O)=O` here?
**A.** inactive

**Q.** For `C[C@@H](Oc1ccc2[nH]nc(C=Cc3cnn(CCO)c3)c2c1)c1c(Cl)cncc1Cl`, which Potency is on record?
**A.** 0.332 µM (active)

**Q.** Which Potency does the source give for `O=C1NC(=O)[C@@H](c2cn3c4c(cccc24)CCC3)[C@H]1c1c[nH]c2ccccc12` here?
**A.** 0.469 µM (active)

**Q.** For `CCOc1cc2c(c(F)c1OCC)C(=N)N(CC(=O)c1cc(N3CCOCC3)c(OC)c(C(C)(C)C)c1)C2`, which Potency is on record?
**A.** 20.9 µM (active)

**Q.** With `CC(C)(C)[C@H](NC(=O)c1ccc(N)c(Cl)c1)C(=O)N1CCC[C@@H]1C(=O)N[C@H](C#N)CC(=O)O` as the molecule, how does the activity change, negative = cytotoxicity read?
**A.** 2.87% [at 5.11 µM] (inactive)

Assay: NS1 protein of Zika virus - qHTS assay to identify small molecule inhibitors in human HEK 293 cells (AID 1347053); also: nearly all actives have a fitted effect of over 55% in size
Conditions: HEK293 ZIKV MR766 infection, NS1 TR-FRET, 24 h; series mostly up to 46.1 µM
Method in brief: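 Following 20 h seeding, HEK 293 cells took compound, then 1 h later ZIKV MR766 (MOI = 0.5). Incubation ran 24 h at 37 C before TR-FRET detection of NS1; a drop in signal indicates inhibition.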

**Q.** For `NC(=O)Nc1sc(-c2ccc(F)cc2)cc1C(N)=O`, which Potency is on record?
**A.** inactive

**Q.** With `CC(C)(N)c1ccc(-c2nc3ccccc3nc2-c2ccccc2)cc1` as the molecule, how does the Potency read?
**A.** 18.7 µM (active)

**Q.** Which Potency does the source give for `C=C(C)[C@@H]1CC[C@]2(C(=O)O)CC[C@]3(C)[C@H](CC[C@@H]4[C@@]5(C)CC[C@H](O)C(C)(C)[C@@H]5CC[C@]43C)[C@@H]12` here?
**A.** inactive

**Q.** With `C=C1C(=O)O[C@H]2[C@@H]1CCC(C)=CCC[C@@]1(C)O[C@@H]21` as the molecule, how does the Potency read?
**A.** 9.35 µM (active)

**Q.** With `C=Cc1c(C)c2cc3nc(cc4[nH]c(cc5nc(cc1[nH]2)C(C)=C5CCC(=O)O)c(CCC(=O)OC)c4C)[C@@]1(C)C3=CC=C(C(=O)OC)[C@H]1C(=O)OC` as the molecule, how does the Potency read?
**A.** inactive

**Q.** Which Potency does the source give for `Cc1ccc([N+](=O)[O-])cc1S(=O)(=O)N(C)N=Cc1cnc2ccc(Br)cn12` here?
**A.** 0.118 µM (active)

**Q.** For `CCc1nc(-c2cccc(C)c2)c(-c2ccnc(NC(=O)c3ccccc3)c2)s1`, which Potency is on record?
**A.** 10.5 µM (active)

**Q.** Which Potency does the source give for `CCCc1nc(C(C)(C)O)c(C(=O)O)n1Cc1ccc(-c2ccccc2-c2nn[nH]n2)cc1` here?
**A.** inactive

**Q.** For `CC(C)N(CC[C@H](c1ccccc1)c1cc(CO)ccc1O)C(C)C`, which Potency is on record?
**A.** inactive

**Q.** With `CC(C)N1[N]C(=C2C=c3cc(O)ccc3=N2)c2c(N)ncnc21` as the molecule, how does the Potency read?
**A.** 4.69 µM (active)

**Q.** Which Potency does the source give for `CC(C)(O)CC[C@@H](O)[C@](C)(O)[C@H]1CC[C@@]2(O)C3=CC(=O)[C@@H]4C[C@@H](O)[C@@H](O)C[C@]4(C)[C@@H]3CC[C@]12C` here?
**A.** inactive

**Q.** Which Potency does the source give for `CN[C@H]1[C@@H](O)[C@@H]2O[C@@H]3O[C@H](C)CC(=O)[C@]3(O)O[C@@H]2[C@@H](NC)[C@H]1O` here?
**A.** inactive

**Q.** Which Potency does the source give for `C[C@H](CCC(=O)O)[C@H]1CCC2C3C[C@H](O)[C@@H]4C[C@H](O)CC[C@]4(C)C3CC[C@@]21C` (stereo not given in full) here?
**A.** inactive

**Q.** Which Potency does the source give for `O=C1c2cccc(O)c2C(=O)c2c(O)cc(CO)cc21` here?
**A.** inactive

**Q.** Which Potency does the source give for `C[C@]12CC[C@@H]3c4ccc(O)cc4CC[C@H]3[C@H]1CC[C@H]2O` here?
**A.** inactive

**Q.** For `Cc1ccccc1C(=O)Nc1ccc(C(=O)N2CCCC(O)c3cc(Cl)ccc32)c(C)c1` (stereo not given), which Potency is on record?
**A.** inactive

**Q.** With `COc1ccc(CCC(=O)c2c(O)cc(O[C@@H]3O[C@H](CO)[C@@H](O)[C@H](O)[C@@H]3O[C@@H]3O[C@@H](C)[C@H](O)[C@@H](O)[C@@H]3O)cc2O)cc1O` as the molecule, how does the Potency read?
**A.** inactive

**Q.** For `CCc1cnn2c(NCc3ccc[n+]([O-])c3)cc(N3CCCC[C@@H]3CCO)nc12`, which Potency is on record?
**A.** 0.148 µM (active)

**Q.** Which Potency does the source give for `CC(C)C[C@H](NC(=O)CNC(=O)c1cc(Cl)ccc1Cl)B1OC(=O)CC(CC(=O)O)(C(=O)O)O1` (stereo not given in full) here?
**A.** 0.209 µM (active)

**Q.** Which Potency does the source give for `COc1cccc2c1C(=O)c1c(O)c3c(c(O)c1C2=O)C[C@@](O)(C(=O)CO)C[C@@H]3O[C@H]1C[C@H](N)[C@H](OC2CCCCO2)[C@H](C)O1` (stereo not given in full) here?
**A.** 2.96 µM (active)

**Q.** For `COC(=O)[C@@H]1[C@H]2C[C@@H]3c4[nH]c5ccccc5c4CCN3C[C@@H]2CC[C@@H]1O`, which Potency is on record?
**A.** inactive

**Q.** With `CNC(=O)c1cccc(-c2ccc3c(N4CCOC[C@H]4C)nc(N4CCOC[C@H]4C)nc3n2)c1` as the molecule, how does the Potency read?
**A.** inactive

**Q.** For `C[C@@H](Cc1cc2c(c(C(N)=O)c1)N(CCCO)CC2)NCCOc1ccccc1OCC(F)(F)F`, which Potency is on record?
**A.** inactive

**Q.** Which Potency does the source give for `CC[C@@]1([C@@H]2O[C@@H]([C@H]3O[C@@](O)(CO)[C@H](C)C[C@H]3C)C[C@H]2C)CC[C@H]([C@]2(C)CC[C@]3(C[C@H](O)[C@@H](C)[C@@H]([C@@H](C)[C@@H](OC)[C@H](C)C(=O)O)O3)O2)O1` here?
**A.** 1.29 µM (active)

**Q.** For `CC(=O)C1=C(O)C=C2Oc3c(C(C)=O)c(O)c(C)c(O)c3C2(C)C1=O` (stereo not given), which Potency is on record?
**A.** inactive

**Q.** With `N#CC(=C(O)c1ccc(Cl)cc1Cl)c1nc2cc(Cl)ccc2c(=O)[nH]1` as the molecule, how does the Potency read?
**A.** inactive

**Q.** For `CC(=O)NCC(=O)N1[C@H]2CC[C@H]1c1cc(Nc3ncc(C(F)(F)F)c(NC4CCC4)n3)ccc12`, which Potency is on record?
**A.** 13.2 µM (active)

**Q.** For `Nc1ccn(C2CO[C@H](CO)O2)c(=O)n1` (stereo not given in full), which Potency is on record?
**A.** inactive

**Q.** With `NC(=O)c1ncn([C@@H]2O[C@H](CO)[C@@H](O)[C@@H]2O)c1N` as the molecule, how does the Potency read?
**A.** inactive

**Q.** For `Cc1cc(O)c2c(c1)C(=O)c1cccc(O)c1C2=O`, which Potency is on record?
**A.** inactive

**Q.** For `CC(C)Oc1ccc(C(=O)N[C@H](CNC(=O)CN(C)C)Cc2ccc(-c3cn4cccc([C@H](C)O)c4n3)cc2)cc1Cl`, which Potency is on record?
**A.** 20.9 µM (active)

**Q.** With `COC(=O)[C@H](CCCN=C(N)N)NS(=O)(=O)c1ccc(C)cc1` as the molecule, how does the Potency read?
**A.** inactive

**Q.** For `CC(C)c1cc(C(C)C)c(CC(=O)NS(=O)(=O)Oc2c(C(C)C)cccc2C(C)C)c(C(C)C)c1`, which Potency is on record?
**A.** inactive

**Q.** Which Potency does the source give for `COC[C@H](NC(=O)c1cnc(C)s1)C(=O)N[C@@H](COC)C(=O)N[C@@H](Cc1ccccc1)C(=O)[C@@]1(C)CO1` here?
**A.** 1.18 µM (active)

**Q.** For `CN1C(C(=O)Nc2ccccn2)=C(O)c2sc(Cl)cc2S1(=O)=O`, which Potency is on record?
**A.** inactive

**Q.** With `C[C@@H](Oc1ccc2[nH]nc(C=Cc3cnn(CCO)c3)c2c1)c1c(Cl)cncc1Cl` as the molecule, how does the Potency read?
**A.** inactive

**Q.** With `O=C1NC(=O)[C@@H](c2cn3c4c(cccc24)CCC3)[C@H]1c1c[nH]c2ccccc12` as the molecule, how does the Potency read?
**A.** 6.62 µM (active)

**Q.** For `CCOc1cc2c(c(F)c1OCC)C(=N)N(CC(=O)c1cc(N3CCOCC3)c(OC)c(C(C)(C)C)c1)C2`, which Potency is on record?
**A.** inactive

**Q.** For `CC(C)(C)[C@H](NC(=O)c1ccc(N)c(Cl)c1)C(=O)N1CCC[C@@H]1C(=O)N[C@H](C#N)CC(=O)O`, which activity change, negative = inhibition is on record?
**A.** 0.927% [at 4.81 µM] (inactive)

Source: PubChem BioAssay (NCATS)
